# Source: PubChem BioAssay (NCI)
# This is part of a sample that, as a whole, favours compounds with a hit. Of some 83,000 tested, about 20% had one in any assay.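 Growth was measured after 48 h exposure to one concentration of compound in 96-well plates. Values under 10 count as active.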 Activity calls are given as the source filed them.
# System: U251 CNS
# Assay: NCI-60 one-dose screen, 48 h (100 = growth as untreated, 0 = no growth, -100 = all killed)
# Details: 10 µM unless noted
row,Structure (SMILES),growth
1,CC(=O)CCC(=O)OCc1cc(=O)c(O)co1,107% (inactive)
2,O=C(c1nc2ccccc2[nH]1)C1C(c2ccc(Cl)cc2)C2CC3CCCC[C@H]3N2[C@@]12C(=O)Nc1cc(Cl)ccc12 (some centres undefined),49.3% (inactive)
3,COc1cccc(-c2nc3occn3c2-c2ccnc(NCCNS(=O)(=O)c3cccc4ccccc34)n2)c1,108% (inactive)
4,COc1cc(-c2n/c(=C\c3c(O)[nH]c4ccc(Cl)cc34)cc3c2=Nc2ccccc2-3)ccc1F,-88.3% (active)
5,NNC(=O)c1ccc(-n2nc(-c3ccccc3)c3ccccc32)cc1,22.6% (inactive)
6,O=C1Nc2cc(-c3cccc(O)c3)ccc2/C1=C/c1ccc[nH]1,25.9% (inactive)
7,COc1cccc(/C=N/NC(=O)c2cnn3c2NC(c2ccccc2)C3)c1Oc1ccccc1 (centres undefined),83.9% (inactive)
8,S=c1cc(S)c2cc(Br)ccc2[nH]1,98.3% (inactive)
9,O=C(NCCc1ccccc1)Nc1ccc2cc3ccc(NC(=O)NCCc4ccccc4)cc3nc2c1,-26.4% (active)
10,CCN(CC)CCCC(C)Nc1cc(O)cc2cccnc12 (centres undefined),88.2% (inactive)
11,CCOC(=O)C1=C(C)NC(SCc2cc(=O)oc3ccc(F)cc23)=N[C@@H]1c1cccc2ccccc12,102% (inactive)
12,COc1ccc(C(=O)c2cc(OC)c(OC)c(OC)c2)cc1O,20.5% (inactive)
13,CCCOC(=O)N[C@H]1CCc2c(Cl)c(OC)c(OC)c(OC)c2-c2ccc(SC)c(=O)cc21,23.2% (inactive)
14,Cc1ccc(/C=N/NC(=O)CSc2nc3ccccc3c(=O)n2Cc2ccc(S(N)(=O)=O)cc2)cc1,93.9% (inactive)
